Consider 40 compounds from PubChem BioAssay (NCATS).

A number with no mark means an inactive call. No rule for the calls is given here.
Potency is read from the fitted curve at half-maximal effect.

The subject of this assay is HIV-1 nucleocapsid protein NCp7 (binding to TG oligonucleotide). As to the kind of experiment: HIV Nucleocapsid (AID 346).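 Also: potency is for inhibitors that block NC binding and lower polarization.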 The settings on record: HIV-1 NC / fluorescein-TGTGTGTG probe, fluorescence polarization. The procedure, abridged: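 Reagents dispensed (10 nM TG4xF, 100 nM HIV-1 NC), plates spun, compounds pin-transferred, then incubated 1 hr at room temperature before FP imaging. Buffer: Hepes pH 7.5, 250mM NaCl, 1uM ZnCl2, 100 uM TCEP, 5 mM 2-mercaptoethanol.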
Background: In fluorescence polarisation assays a small probe gives low polarisation when free and higher when bound to something large.
In the case of `COc1ncc2nc(C)c(=O)n(Cc3ccc(F)cc3)c2n1`, the Potency is greater than 20 µM.
Under `O=S(=O)(c1ccccc1)N1CCC2(CCCN(c3ccccn3)C2)CC1` stands greater than 4 µM; under `COc1ccc2[nH]cc(CCNc3ncnc4ccc(-c5c(C)noc5C)cc34)c2c1`, greater than 20 µM.
Turning to `COc1ccc2[nH]cc(CCNc3ccnc(-c4cccc(C#N)c4)n3)c2c1`, the Potency is greater than 20 µM.
Under `CCNc1ncc2nc(C)c(=O)n(C[C@H]3CCCO3)c2n1` stands greater than 20 µM.
Consider `CC(=O)N1CCC[C@@]2(CCN(c3ncccn3)C2)C1`, for which the Potency is greater than 20 µM.
Under `COc1ncc2nc(-c3ccc(F)cc3)c(=O)n(CCC#N)c2n1` stands greater than 20 µM; under `CC(C)NC(=O)N1CC[C@@]2(CCCN(C(=O)c3cnccn3)C2)C1`, greater than 20 µM.
Under `CS(=O)(=O)Nc1cccc(-c2nc(N3CCNCC3)c3ccccc3n2)c1` stands greater than 20 µM.
Under `Cn1cccc1C(=O)N1CCC2(CC1)CCN(c1ncccn1)CC2` stands greater than 20 µM; under `COc1ccc(CNc2ncnc3ccc(-c4ccc(C(=O)N(C)C)cc4)cc23)c(OC)c1`, greater than 20 µM.
On to `CN1CCN(c2ncc3nc(CCc4ccccc4)c(=O)n(CCc4ccccc4)c3n2)CC1`, for which the Potency is greater than 20 µM.
Under `Cc1ccccc1-c1nc(N2CCN(C)CC2)c2ccccc2n1` stands greater than 20 µM.
Take `COc1ccc(-n2c(=O)c(-c3ccc(F)cc3)nc3cnc(OC)nc32)cc1`: the Potency was greater than 20 µM.
Under `COc1ccc2[nH]cc(CCNc3cc(-c4ccc(C(=O)N(C)C)cc4)ncn3)c2c1` stands greater than 20 µM; under `COc1ccccc1-c1ccc2ncnc(Nc3ccccc3)c2c1`, greater than 20 µM.
With `O=C(c1csnn1)N1CCC2(CC1)CN(c1cccc(-c3ccccc3)c1)C2`, the Potency is greater than 20 µM.
As for `Cc1noc(C)c1-c1nc(NC2CCNCC2)c2ccccc2n1`, the figure is greater than 20 µM.
As for `COc1cccc(Cn2c(=O)c(C)nc3cnc(OC)nc32)c1`, the figure is greater than 20 µM.
Under `O=C(c1csnn1)N1CCC2(CC1)CN(c1ccccn1)C2` stands greater than 20 µM; under `O=S(=O)(c1ccccc1)N1CCC2(CCN(c3ccccc3)CC2)CC1`, greater than 20 µM.
In the case of `COc1cccc(Nc2ncc3nc(-c4ccc(Cl)cc4)c(=O)n(C4CC4)c3n2)c1`, the Potency is greater than 4 µM.
As for `COc1cccc(Cn2c(=O)c(-c3cccs3)nc3cnc(Nc4cccc(OC)c4)nc32)c1`, the figure is greater than 20 µM.
Under `Cn1cccc1C(=O)N1CCC2(CC1)CN(c1cccc(-c3ccccc3)c1)C2` stands greater than 20 µM; under `COC(=O)N1CCC2(CCCN(Cc3ccccc3)C2)CC1`, greater than 20 µM.
As for `O=C(Nc1cccc(F)c1)N1CC2(CCN(C(=O)c3cccc(F)c3)CC2)C1`, the figure is greater than 20 µM; as for `COc1ccccc1CNc1ncnc2ccc(-c3ccc(C(=O)N(C)C)cc3)cc12`, greater than 20 µM.
As to `CN(C)Cc1ccccc1-c1cc(NCc2cccs2)ncn1`, the Potency was greater than 20 µM.
With `CN1CCN(c2nc(-c3ccc4c(c3)OCO4)nc3ccccc23)CC1`, the Potency was greater than 20 µM.
As for `COc1ccccc1CNc1ccnc(-c2ccoc2)n1`, the figure is greater than 20 µM; as for `O=c1c(-c2ccc(F)cc2)nc2cnc(Oc3ccccc3)nc2n1C1CC1`, greater than 20 µM; as for `CN(C)C(=O)c1ccc(-c2nc(N3CCOCC3)c3ccccc3n2)cc1`, greater than 20 µM.
As for `COc1ccccc1CCn1c(=O)c(-c2cc(F)cc(F)c2)nc2cncnc21`, the figure is greater than 20 µM; as for `Cc1cccc(CNc2nc(-c3ccccc3CN(C)C)nc3ccccc23)c1`, greater than 20 µM; as for `CC(=O)N1CCC2(CCCN(c3ncccn3)C2)CC1`, greater than 20 µM.
Under `COc1ncc2nc(CCc3ccccc3)c(=O)n(-c3ccccc3)c2n1` stands greater than 20 µM; under `COc1ccc(Oc2ncc3ncc(=O)n(C[C@H]4CCCO4)c3n2)cc1`, greater than 20 µM; under `Cc1ccccc1-c1cc(-n2ccnc2)ncn1`, greater than 20 µM.
`Cc1noc(C)c1-c1nc(Nc2ccccc2)c2ccccc2n1`: the Potency is greater than 20 µM.
For `N#Cc1cccc(-c2nc(NCc3cccnc3)c3ccccc3n2)c1`, the Potency was greater than 20 µM.
